Experimental data from PubChem BioAssay (NCATS).
Records with an inconclusive call do not appear. Entries that show only a call come without a potency. Active and inactive are the calls of the source. The call rests on the fitted dose curve; in most records, active means well fitted cell-killing curve with a large enough effect; inconclusive means small, poorly fitted or top-dose-only effect, or effect the other way; inactive means flat fitted curve, though single readings scatter.

tested on: SKOV3; assay: Primary qHTS to identify gynecologic anti-cancer compounds using libraries of approved drugs and bioactive compounds (AID 1345084); conditions: Gynecologic cancer cell panel viability, ATPlite luminescence, 48 h; series mostly up to 57.5 µM; further: nearly all actives have a fitted effect of over 55% in size
Method in brief: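 Cells, 1,000 per well, were allowed to settle for 16 h at 37 C before compound addition. Five concentrations were tested for 48 h, and viability was read by ATPlite luminescence after 15 min at room temperature.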
Potency means the concentration at half of the fitted maximal effect.

SMILES | Potency | activity change, negative = cytotoxicity
CC(NCCCc1cccc(C(F)(F)F)c1)c1cccc2ccccc12 (centres undefined) | inactive | 
CCNC1(C(N)=O)CN(c2nc(C)nc3c(-c4ccc(Cl)cc4)c(-c4ccccc4Cl)nn23)C1 | inactive | 
CCc1c(Cl)c(O)c(Cl)c(O)c1C(=O)O[C@H]1[C@H](O)[C@H](OC)[C@H](OC/C2=C\C=C\C[C@H](O)/C(C)=C\[C@H](CC)[C@@H](O[C@@H]3OC(C)(C)[C@@H](OC(=O)C(C)C)[C@H](O)[C@@H]3O)/C(C)=C/C(C)=C/C[C@@H]([C@@H](C)O)OC2=O)O[C@@H]1C | inactive | 
CCCN(CCc1ccsc1)C1CCc2c(O)cccc2C1 (centres undefined) | inactive | 
CC(=O)O[C@@H]1[C@@H](O)[C@H](O[C@@H]2[C@@H](O)[C@@H](O)[C@H](O[C@H]3[C@H](O[C@H]4[C@H](O[C@H]5CC[C@@]6(C)C(CC[C@]7(C)C6CC=C6[C@@H]8CC(C)(C)CC[C@]8(C(=O)O)CC[C@]67C)[C@]5(C)CO)O[C@H](CO)[C@@H](O)[C@@H]4O)OC[C@@H](O)[C@@H]3O)O[C@H]2C)OC[C@H]1O (some centres undefined) |  | 10.7% [at 11.6 µM] (inactive)
Fc1ccc2c(CCNCc3cccc(OCC(F)(F)C(F)F)c3)c[nH]c2c1 | inactive | 
Cc1cc2c(cc1N1C(=O)c3cccc4c(CCCO)ccc(c34)C1=O)n(C)c(=O)n2C | inactive | 
Cc1c(F)ccc(C(=O)Nc2cc([N+](=O)[O-])ccc2N2CCN(C)CC2)c1Cl | inactive | 
Cc1ccnc(NC(=O)C(C)c2cccc(C(=O)c3ccccc3)c2)c1 (centres undefined) | inactive | 
CC1=CC2/C=C(\C)CCC(O)C/C=C/C(=O)OC23C(=O)NC(CC(C)C)C3C1C (centres undefined) | inactive | 
CC[C@H]1CN(c2nc(N)c(C(N)=O)nc2Cl)CCN1C1CCN(Cc2ccc(Cl)cc2)CC1 | inactive | 
COc1cccc(NCCC2(c3ccccc3)CC(C)(C)OC(C)(C)C2)c1 | inactive | 
CNc1cc2[nH]c(=O)n(-c3ccc(NC(=O)NS(=O)(=O)c4ccc(Cl)s4)cc3)c(=O)c2cc1F | inactive | 
Fc1ccc(CN2CCC(Nc3ccc(C(F)(F)F)nn3)CC2)cc1F | inactive | 
COc1cc(OC)c(NC(=O)c2ccc(Cc3cc4c(cc3C)C(C)(C)CCC4(C)C)o2)c(OC)c1 | inactive | 
C/C=C(/C=C(C)/C=C/C=C/C=C(\C)C(=O)C12OC1C(O)(CCO)NC2=O)C(=O)OC (centres undefined) | inactive | 
C=C1C(=O)OC2C1CCC1(C)C(O)CCC(=C)C21 (centres undefined) | inactive | 

SMILES | Potency | activity change, negative = cytotoxicity
Cc1cc(F)c(C(=O)Nc2cccc(-c3nncn3C(C)C)n2)cc1-n1cnc(C2CC2)c1 | inactive | 
C/C=C(/C)C(=O)OC1C=C2C3C(C)C(C)C(OC(=O)C(C)C(C)O)CC3(C)CCC2(C)C2(C)CC(OC(C)=O)C3C(C)(C)C(O)C(=O)CC3(C)C12 (centres undefined) | inactive | 
Cc1nc(Nc2ccc(F)cc2)nc(N2CCc3ccccc3C2C)c1C (centres undefined) | inactive | 
C#CC(=O)N(c1ccc(OC)cc1OC)C(C(=O)NCC(=O)OCC)c1cccs1 (centres undefined) | 3.16 µM (active) | 
COC1CCN(C(=O)c2cc(Cc3n[nH]c(=O)c4ccccc34)ccc2F)CC1 | inactive | 
CCCc1ccc(OCC(=O)N(Cc2nc(-c3cccnc3)no2)C(C)C)cc1 | inactive | 
CC(=O)OC1CC(C)(C(=O)O)CC2C3=CC(=O)C4C5(C)CCC(OC6OC(C(=O)O)C(O)C(O)C6OC6OC(C(=O)O)C(O)C(O)C6O)C(C)(C)C5CCC4(C)C3(C)CCC12C (centres undefined) |  | 0% [at 11.6 µM] (inactive)
C=CC(=O)N1CCN(C(=O)CNc2cc(-c3ccccc3Cl)c(Cl)cc2OC)CC1 | inactive | 
Cc1c(C(=O)NCc2cccnc2)nn(-c2ccc(Cl)cc2Cl)c1-c1ccc(Cl)cc1 | inactive | 
Cc1cccc(C#Cc2cc(F)cc(C#N)c2)n1 | inactive | 
NCC(CNc1nc(Nc2cccc(NC(=O)N3CCCC3)c2)ncc1I)C(=O)c1cccs1 (centres undefined) | inactive | 
COc1cc(C(N)=O)nc(-c2ccccn2)c1O | inactive | 
COc1cc(O)cc(OC2OC(CO)C(O)C(O)C2O)c1 (centres undefined) | inactive | 
N#Cc1ccc(N2N=C3c4ccc(C(=O)O)cc4CC[C@@H]3[C@@H]2C2CCCC2)cc1Cl | inactive | 
O=C([C@@H](Cc1cccc(C(F)(F)F)c1)NS(=O)(=O)c1cc(F)c2c(c1)CCNC2)N1CCCC1 | inactive | 
CCNC(=O)c1noc(-c2cc(Cl)c(O)cc2O)c1-c1ccc(OC)cc1 | 2.82 µM (active) | 
O=C(NCc1nc2ccccc2c(=O)n1-c1ccc(F)cc1)Nc1ccc(Cl)c(C(F)(F)F)c1 | inactive | 
